Where “and” joins values, the source holds several entries; their conditions need not be identical. Equal values may be shown once. Inconclusive results are not listed. Entries that show only a call come without a potency. Calls of active or inactive are those of the source. The call rests on the fitted dose curve; in most records, active means well fitted inhibition curve with a large enough effect in the signal ratio in the repeat runs (not every such curve was filed as active); inconclusive means weak or mixed curves, or effect the other way; inactive means no such curve, though single readings can be large or run the other way; the % refers to the signal ratio.
Each compound was assayed against Peroxisome proliferator-activated receptor delta (Homo sapiens) (UniProt Q03181) (assay: qHTS assay to identify small molecule antagonists of the peroxisome proliferator-activated receptor delta (PPARd) signaling pathway (AID 743215;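 further: cells stimulated with agonist L165041 at 300 nM final during compound exposure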)). Conditions: HEK293H PPARd-UAS-bla, beta-lactamase FRET ratio, antagonist, 17 h; series mostly up to 62 µM.
Peroxisome proliferator-activated receptor delta (Homo sapiens), sequence (Q03181 whole entry, looked up): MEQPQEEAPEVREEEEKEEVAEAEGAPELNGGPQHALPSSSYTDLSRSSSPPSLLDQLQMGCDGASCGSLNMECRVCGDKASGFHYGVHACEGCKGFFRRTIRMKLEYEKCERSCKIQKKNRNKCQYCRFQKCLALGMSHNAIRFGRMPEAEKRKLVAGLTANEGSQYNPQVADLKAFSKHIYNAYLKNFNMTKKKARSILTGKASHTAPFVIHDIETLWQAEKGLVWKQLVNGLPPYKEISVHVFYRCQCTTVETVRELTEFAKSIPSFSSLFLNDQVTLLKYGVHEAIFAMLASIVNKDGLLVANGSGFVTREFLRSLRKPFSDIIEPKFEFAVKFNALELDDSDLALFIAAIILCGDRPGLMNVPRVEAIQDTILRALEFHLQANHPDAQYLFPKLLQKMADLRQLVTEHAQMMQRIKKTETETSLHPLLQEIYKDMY
From the text: U.S. Tox21 Program National Center for Advancing Translational Sciences [NCATS] NIH Chemical Genomics Center [NCGC] U.S. Environmental Protection Agency [EPA] National Institutes of Environmental Health Sciences [NIEHS] National Toxicology Program [NTP] U.S. Food and Drug Administration [FDA] Tox21 Assay Overview: The peroxisome proliferator-activated receptors (PPARs) are lipid-activated transcription factors of the nuclear receptor superfamily with three distinct subtypes namely PPAR alpha, PPAR delta (PPARd) and PPAR gamma. All these subtypes heterodimerizes with Retinoid X receptor (RXR) and have different physiological functions. […] To identify the compounds that inhibit PPAR-delta signaling, GeneBLAzer PPAR delta UAS-bla HEK293H cell line (Invitrogen, Carlsbad, CA, USA) containing a beta-lactamase reporter gene under the control of an Upstream Activator Sequence (UAS) was used to screen the Tox21 compound library.
Tox21 Assay Protocol Summary: PPARd-bla cells were dispensed at 3000 cells/5uL/well in 1536-well black wall/clear bottom plates using a Multidrop Combi (Thermo Fisher Scientific, Waltham, MA) dispenser. After the assay plates were incubated at 37 C and 5% CO2 for 5 h, 23 nL of compounds dissolved in DMSO, positive controls or DMSO only was transferred to the assay plate by a Pintool station (Kalypsys, San Diego, CA), followed by addition of 1ul L165041 (300 nM, final concentration in the wells). The assay plates were incubated at 37 C for 17 h, and then 1 uL of LiveBLAzerTM B/G FRET substrate was added using a Bioraptr Flying Reagent Dispenser (FRD) workstation (Beckman Coulter, Indianapolis, IN, USA). The assay plates were incubated at room temperature for 2 h and fluorescence intensity was measured by an Envision plate reader (PerkinElmer, Shelton, CT).
In the case of `CCOP(=S)(OCC)SCSC(C)(C)C`, the Potency is reported as “inactive”. `ClC(Cl)(Cl)Br` was tested, and the Potency was “inactive”. `Cc1cc(Cl)ccc1N=CN(C)C` was tested, and the Potency was “inactive”. With `CC(O)CN(CC(C)O)CC(C)O` (stereo not given) the Potency was “inactive”. For `Brc1ccc(Br)cc1`, the Potency was “inactive”. `CCNc1nc(Cl)nc(NC(C)(C)C#N)n1` was tested, and the Potency was “inactive”. With `Nc1ccc([N+](=O)[O-])cc1N` the Potency was “inactive”. In the case of `COC(=O)Nc1nc2ccccc2[nH]1`, the Potency is reported as “inactive”. For `Oc1ccc(Cl)cc1Cl`, the Potency was “inactive”. For `O=C(O)c1nn(Cc2ccc(Cl)cc2Cl)c2ccccc12`, the Potency was “inactive”. With `COP(=S)(OC)Oc1ccc(Sc2ccc(OP(=S)(OC)OC)cc2)cc1` the Potency was “inactive”. `OC(c1ccc(Cl)cc1)(c1cncnc1)c1ccccc1Cl` (stereo not given) was tested, and the Potency was “inactive”. `C[N+](C)(C)CC(=O)[O-]` was tested, and the Potency was “inactive”. With `CCOP(=S)(OCC)OP(=S)(OCC)OCC` the Potency was “inactive”. With `CC(C)CON=O` the Potency was “inactive”. In the case of `N#Cc1cccnc1`, the Potency is reported as “inactive”. With `CC1(C)C(C(=O)OC(C#N)c2cccc(Oc3ccccc3)c2)C1(C)C` (stereo not given) the Potency was “inactive”. `CCCCCCCCCc1ccc(O)cc1` was tested, and the Potency was “inactive”. With `CCCCOC(=O)COC(=O)c1ccccc1C(=O)OCCCC` the Potency was “inactive”. With `C=C(C)C#N` the Potency was “inactive”. With `CCCCC(C#N)(Cn1cncn1)c1ccc(Cl)cc1` (stereo not given) the Potency was “inactive”. `CC[n+]1c(-c2ccccc2)c2cc(N)ccc2c2ccc(N)cc21` was tested, and the Potency was 24.4 µM (active) and 23.7 µM (active). In the case of `Oc1ccc(Cl)cc1Cc1ccccc1`, the Potency is reported as “inactive”. In the case of `CCCCOCC1CO1` (stereo not given), the Potency is reported as “inactive”. `CN(C)P(=O)(N(C)C)N(C)C` was tested, and the Potency was “inactive”. In the case of `ClCc1ccccn1`, the Potency is reported as “inactive”. In the case of `COP(=O)(NC(C)=O)SC` (stereo not given), the Potency is reported as “inactive”. With `C[N+](C)(C)CC(=O)O` the Potency was “inactive”. With `CCCCSP(=O)(SCCCC)SCCCC` the Potency was “inactive”. With `ClCC(Cl)CCl` the Potency was “inactive”. For `Cc1cccc(N=Nc2ccc(N(C)C)cc2)c1`, the Potency was “inactive”. With `Cc1ccc([N+](=O)[O-])cc1` the Potency was “inactive”. In the case of `CCN(CC)C(=O)C(C)Oc1cccc2ccccc12` (stereo not given), the Potency is reported as “inactive”. `N#CCCCCC#N` was tested, and the Potency was “inactive”. For `Cn1c(-c2ccccc2)cc(-c2ccccc2)[n+]1C`, the Potency was “inactive”. With `CC1=C(C(=O)Nc2ccccc2)SCCO1` the Potency was “inactive”. In the case of `N#CC(c1ccccc1)c1ccccc1`, the Potency is reported as “inactive”. `ClC(Cl)(Cl)c1ccccc1` was tested, and the Potency was “inactive”. With `C=CC(=O)OCC(CC)(COC(=O)C=C)COC(=O)C=C` the Potency was 12.6 µM (active). For `C[C@]12CC[C@H]3[C@@H](CCC4=CC(=O)CC[C@@H]43)[C@@H]1CC[C@@H]2O`, the Potency was “inactive”.

Source: PubChem BioAssay (Tox21)
Potency means the concentration at half of the fitted maximal effect.
